Assay results as given in PMC7862700, “An all-to-all approach to the identification of sequence-specific readers for epigenetic DNA modifications on cytosine”.

How the values were obtained:
Test in all cases: DAPPL (digital affinity profiling via proximity ligation, sequencing); 10 mM Tris-HCl pH 7.5, 50 mM NaCl, 1 mM DTT, 4% glycerol, room temperature, 30 min; GST-TFs on glutathione beads, 16-mer random dsDNA library, 0.1% formaldehyde crosslink after washing; high values mean tight binding
FEV = target: T1, FEV (Homo sapiens, UniProt Q99581 1-238); settings: protein: recombinant; tags: N-terminal GST; dsDNA, one strand shown
T1 sequence: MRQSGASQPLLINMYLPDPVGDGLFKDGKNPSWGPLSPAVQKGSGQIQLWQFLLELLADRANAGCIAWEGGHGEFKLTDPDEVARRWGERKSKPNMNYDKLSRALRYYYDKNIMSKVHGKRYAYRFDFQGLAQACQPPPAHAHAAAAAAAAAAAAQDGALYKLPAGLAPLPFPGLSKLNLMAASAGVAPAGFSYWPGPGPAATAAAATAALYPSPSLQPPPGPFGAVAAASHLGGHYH
Procedure, shortened: (§1)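 Each value of binding signal is a hexamer's read frequency for a factor divided by the same hexamer's frequency in the tag-only sample. Barcoded, bead-captured GST fusions of human transcription factors made in yeast were pooled with that sample and incubated with 200 nmole of a random double-stranded 16-mer DNA library in Tris/NaCl/DTT/glycerol buffer at room temperature for 30 min. Washing, 0.1% formaldehyde crosslinking, proximity ligation, PCR and Illumina NextSeq500 sequencing followed.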

ETV5 = ETV5 (Homo sapiens, UniProt P41161 1-510); settings: protein: recombinant; tags: N-terminal GST; dsDNA, one strand shown
ETV5, sequence (P41161 whole entry): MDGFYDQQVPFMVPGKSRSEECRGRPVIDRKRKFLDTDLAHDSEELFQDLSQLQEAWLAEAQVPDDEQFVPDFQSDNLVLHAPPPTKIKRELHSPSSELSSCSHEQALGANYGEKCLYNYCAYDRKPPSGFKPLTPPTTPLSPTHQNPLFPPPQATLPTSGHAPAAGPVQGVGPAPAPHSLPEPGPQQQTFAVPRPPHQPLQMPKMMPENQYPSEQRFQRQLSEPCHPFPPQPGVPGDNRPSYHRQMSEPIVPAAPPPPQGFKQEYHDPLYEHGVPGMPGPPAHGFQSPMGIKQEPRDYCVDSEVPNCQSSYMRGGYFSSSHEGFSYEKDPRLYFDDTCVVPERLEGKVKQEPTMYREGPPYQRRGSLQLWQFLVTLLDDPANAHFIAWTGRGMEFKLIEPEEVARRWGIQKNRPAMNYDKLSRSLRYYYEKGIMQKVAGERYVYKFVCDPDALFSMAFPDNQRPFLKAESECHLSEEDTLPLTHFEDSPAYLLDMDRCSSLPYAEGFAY
Procedure, shortened: as §1

HSF1 = HSF1 (Homo sapiens, UniProt Q00613 1-529); settings: protein: recombinant; tags: N-terminal GST; chain copies: 3; dsDNA, one strand shown
HSF1, sequence (Q00613 whole entry): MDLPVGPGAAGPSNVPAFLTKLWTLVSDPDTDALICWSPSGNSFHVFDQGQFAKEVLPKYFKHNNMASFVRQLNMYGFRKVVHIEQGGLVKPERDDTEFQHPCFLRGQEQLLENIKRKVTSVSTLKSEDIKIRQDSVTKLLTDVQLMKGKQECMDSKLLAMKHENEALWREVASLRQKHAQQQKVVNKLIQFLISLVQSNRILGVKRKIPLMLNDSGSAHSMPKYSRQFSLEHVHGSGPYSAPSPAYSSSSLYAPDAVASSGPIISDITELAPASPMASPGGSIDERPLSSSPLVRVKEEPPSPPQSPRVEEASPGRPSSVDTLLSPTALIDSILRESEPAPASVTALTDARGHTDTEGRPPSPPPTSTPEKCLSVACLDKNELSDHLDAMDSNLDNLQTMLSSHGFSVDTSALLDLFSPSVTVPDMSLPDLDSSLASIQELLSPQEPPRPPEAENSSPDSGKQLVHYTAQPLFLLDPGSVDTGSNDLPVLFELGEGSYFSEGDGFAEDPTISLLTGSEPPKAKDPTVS
Procedure, shortened: as §1

SPIC = target: T2, SPIC (Homo sapiens, UniProt Q8N5J4 1-248); settings: protein: recombinant; tags: N-terminal GST; dsDNA, one strand shown
T2 sequence: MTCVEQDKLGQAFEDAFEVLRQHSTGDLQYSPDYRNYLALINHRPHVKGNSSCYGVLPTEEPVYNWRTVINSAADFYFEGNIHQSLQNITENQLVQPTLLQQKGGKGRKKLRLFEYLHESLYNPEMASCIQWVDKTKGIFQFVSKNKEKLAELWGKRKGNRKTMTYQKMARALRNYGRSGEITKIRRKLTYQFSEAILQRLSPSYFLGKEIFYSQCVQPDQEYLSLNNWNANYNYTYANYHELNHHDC
Procedure, shortened: as §1

ELF4 = ELF4 (Homo sapiens, UniProt Q99607 1-663); settings: protein: recombinant; tags: N-terminal GST; dsDNA, one strand shown
ELF4, sequence (Q99607 whole entry): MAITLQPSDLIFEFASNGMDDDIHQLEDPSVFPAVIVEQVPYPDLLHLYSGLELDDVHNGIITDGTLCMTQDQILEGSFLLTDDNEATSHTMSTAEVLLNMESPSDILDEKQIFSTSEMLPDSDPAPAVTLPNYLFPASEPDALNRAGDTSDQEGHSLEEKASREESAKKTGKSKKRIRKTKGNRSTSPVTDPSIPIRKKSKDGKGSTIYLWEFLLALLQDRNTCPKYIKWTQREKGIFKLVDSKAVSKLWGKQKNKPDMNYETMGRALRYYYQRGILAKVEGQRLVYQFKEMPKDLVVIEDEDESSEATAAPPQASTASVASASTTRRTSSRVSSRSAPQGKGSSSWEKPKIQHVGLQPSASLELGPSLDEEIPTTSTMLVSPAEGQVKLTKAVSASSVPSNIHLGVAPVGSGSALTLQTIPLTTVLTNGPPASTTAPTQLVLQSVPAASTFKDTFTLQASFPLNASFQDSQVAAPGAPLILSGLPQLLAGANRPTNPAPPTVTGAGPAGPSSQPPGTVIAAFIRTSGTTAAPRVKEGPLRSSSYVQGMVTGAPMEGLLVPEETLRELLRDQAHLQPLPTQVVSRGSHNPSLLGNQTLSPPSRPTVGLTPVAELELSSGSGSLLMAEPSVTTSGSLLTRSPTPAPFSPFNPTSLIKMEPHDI
Procedure, shortened: as §1

ELK4 = target: T3, ELK4 (Homo sapiens, UniProt P28324-2 1-405); settings: protein: recombinant; tags: N-terminal GST; dsDNA, one strand shown
T3 sequence: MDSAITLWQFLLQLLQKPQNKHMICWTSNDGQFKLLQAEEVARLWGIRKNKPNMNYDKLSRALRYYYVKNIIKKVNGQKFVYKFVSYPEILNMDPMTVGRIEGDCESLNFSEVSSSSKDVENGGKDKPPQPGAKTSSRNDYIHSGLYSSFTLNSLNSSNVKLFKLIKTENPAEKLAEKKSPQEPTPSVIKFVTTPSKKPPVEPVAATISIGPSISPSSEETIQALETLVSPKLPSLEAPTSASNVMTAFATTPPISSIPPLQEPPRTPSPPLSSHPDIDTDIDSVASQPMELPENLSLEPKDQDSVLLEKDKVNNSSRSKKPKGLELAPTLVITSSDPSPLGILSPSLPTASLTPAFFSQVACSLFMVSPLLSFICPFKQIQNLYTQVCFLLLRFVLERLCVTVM
Procedure, shortened: as §1

ETV2 = target: T4, ETV2 (Homo sapiens, UniProt O00321 1-342); settings: protein: recombinant; tags: N-terminal GST; dsDNA, one strand shown
T4 sequence: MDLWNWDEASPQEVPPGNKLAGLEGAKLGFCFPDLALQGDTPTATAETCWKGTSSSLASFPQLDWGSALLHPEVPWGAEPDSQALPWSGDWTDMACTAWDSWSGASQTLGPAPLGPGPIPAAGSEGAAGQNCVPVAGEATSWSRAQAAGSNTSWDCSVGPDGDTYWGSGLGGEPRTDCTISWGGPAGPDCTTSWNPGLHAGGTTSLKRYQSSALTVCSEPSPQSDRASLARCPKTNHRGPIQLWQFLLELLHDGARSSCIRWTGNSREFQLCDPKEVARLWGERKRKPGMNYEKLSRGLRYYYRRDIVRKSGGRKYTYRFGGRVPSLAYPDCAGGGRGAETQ
Procedure, shortened: as §1

ELF3 = target: T5, ELF3 (Homo sapiens, UniProt P78545 1-371); settings: protein: recombinant; tags: N-terminal GST; dsDNA, one strand shown
T5 sequence: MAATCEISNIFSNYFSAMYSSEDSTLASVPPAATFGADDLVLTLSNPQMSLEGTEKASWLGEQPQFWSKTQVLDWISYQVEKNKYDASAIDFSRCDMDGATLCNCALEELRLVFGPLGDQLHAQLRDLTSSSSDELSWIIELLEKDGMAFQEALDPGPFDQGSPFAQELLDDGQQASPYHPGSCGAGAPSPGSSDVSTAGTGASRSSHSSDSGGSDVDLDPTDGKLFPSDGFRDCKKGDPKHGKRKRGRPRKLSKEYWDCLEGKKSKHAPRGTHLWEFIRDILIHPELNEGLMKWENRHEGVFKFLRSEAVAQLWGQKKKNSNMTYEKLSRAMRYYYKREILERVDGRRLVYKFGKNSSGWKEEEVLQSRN
Procedure, shortened: as §1

CRX = CRX (Homo sapiens, UniProt O43186 1-299); settings: protein: recombinant; tags: N-terminal GST; dsDNA, one strand shown
CRX, sequence (O43186 whole entry): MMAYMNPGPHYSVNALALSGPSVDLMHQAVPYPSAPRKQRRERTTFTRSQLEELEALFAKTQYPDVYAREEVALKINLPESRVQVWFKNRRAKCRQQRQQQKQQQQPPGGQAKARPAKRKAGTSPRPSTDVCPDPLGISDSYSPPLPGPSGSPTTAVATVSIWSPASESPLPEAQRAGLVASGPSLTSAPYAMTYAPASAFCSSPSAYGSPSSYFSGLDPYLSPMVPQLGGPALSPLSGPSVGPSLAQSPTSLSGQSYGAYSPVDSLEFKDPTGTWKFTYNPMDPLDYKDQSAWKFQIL
Procedure, shortened: as §1

ETV1 = ETV1 (Homo sapiens, UniProt P50549 1-477); settings: protein: recombinant; tags: N-terminal GST; dsDNA, one strand shown
ETV1, sequence (P50549 whole entry): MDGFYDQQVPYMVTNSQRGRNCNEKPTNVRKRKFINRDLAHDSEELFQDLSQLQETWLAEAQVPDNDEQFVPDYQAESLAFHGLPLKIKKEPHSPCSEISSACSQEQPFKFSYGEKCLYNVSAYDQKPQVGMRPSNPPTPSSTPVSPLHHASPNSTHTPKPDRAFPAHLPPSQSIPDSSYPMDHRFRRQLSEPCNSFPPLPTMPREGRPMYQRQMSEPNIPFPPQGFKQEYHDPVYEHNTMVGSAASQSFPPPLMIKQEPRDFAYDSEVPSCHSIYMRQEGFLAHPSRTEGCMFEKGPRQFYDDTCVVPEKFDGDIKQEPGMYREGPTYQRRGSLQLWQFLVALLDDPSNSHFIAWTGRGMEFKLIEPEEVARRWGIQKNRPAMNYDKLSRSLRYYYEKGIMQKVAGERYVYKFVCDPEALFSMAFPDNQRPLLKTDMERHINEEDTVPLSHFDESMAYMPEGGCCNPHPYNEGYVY
Procedure, shortened: as §1

| Sequence | binding signal (FEV) | binding signal (ETV5) | binding signal (HSF1) | binding signal (SPIC) | binding signal (ELF4) | binding signal (ELK4) | binding signal (ETV2) | binding signal (ELF3) | binding signal (CRX) | binding signal (ETV1) |
| --- | --- | --- | --- | --- | --- | --- | --- | --- | --- | --- |
| CGCCCT | 1.37 fold enrichment (6-mer frequency, TF over GST control) | 1.29 fold enrichment (6-mer frequency, TF over GST control) | 1.13 fold enrichment (6-mer frequency, TF over GST control) | 1.21 fold enrichment (6-mer frequency, TF over GST control) | 1.47 fold enrichment (6-mer frequency, TF over GST control) | 1.1 fold enrichment (6-mer frequency, TF over GST control) | 1.4 fold enrichment (6-mer frequency, TF over GST control) | 1.04 fold enrichment (6-mer frequency, TF over GST control) | 1.11 fold enrichment (6-mer frequency, TF over GST control) | 1.37 fold enrichment (6-mer frequency, TF over GST control) |
| TCTCTC | 1.21 fold enrichment (6-mer frequency, TF over GST control) | 1.27 fold enrichment (6-mer frequency, TF over GST control) | 1.59 fold enrichment (6-mer frequency, TF over GST control) | 1.36 fold enrichment (6-mer frequency, TF over GST control) | 1.44 fold enrichment (6-mer frequency, TF over GST control) | 1.38 fold enrichment (6-mer frequency, TF over GST control) | 1.34 fold enrichment (6-mer frequency, TF over GST control) | 1.39 fold enrichment (6-mer frequency, TF over GST control) | 1.35 fold enrichment (6-mer frequency, TF over GST control) | 1.3 fold enrichment (6-mer frequency, TF over GST control) |
| GTTCTT | 1.11 fold enrichment (6-mer frequency, TF over GST control) | 1.23 fold enrichment (6-mer frequency, TF over GST control) | 1.36 fold enrichment (6-mer frequency, TF over GST control) | 1.12 fold enrichment (6-mer frequency, TF over GST control) | 1.18 fold enrichment (6-mer frequency, TF over GST control) | 1.23 fold enrichment (6-mer frequency, TF over GST control) | 1.15 fold enrichment (6-mer frequency, TF over GST control) | 1.31 fold enrichment (6-mer frequency, TF over GST control) | 1.12 fold enrichment (6-mer frequency, TF over GST control) | 1.21 fold enrichment (6-mer frequency, TF over GST control) |
| TATCGT | 1.05 fold enrichment (6-mer frequency, TF over GST control) | 1.12 fold enrichment (6-mer frequency, TF over GST control) | 1.17 fold enrichment (6-mer frequency, TF over GST control) | 1.09 fold enrichment (6-mer frequency, TF over GST control) | 1.07 fold enrichment (6-mer frequency, TF over GST control) | 1.13 fold enrichment (6-mer frequency, TF over GST control) | 1.16 fold enrichment (6-mer frequency, TF over GST control) | 1.15 fold enrichment (6-mer frequency, TF over GST control) | 1.28 fold enrichment (6-mer frequency, TF over GST control) | 1.21 fold enrichment (6-mer frequency, TF over GST control) |
| GCCTCT | 1.39 fold enrichment (6-mer frequency, TF over GST control) | 1.39 fold enrichment (6-mer frequency, TF over GST control) | 1.25 fold enrichment (6-mer frequency, TF over GST control) | 1.21 fold enrichment (6-mer frequency, TF over GST control) | 1.42 fold enrichment (6-mer frequency, TF over GST control) | 1.28 fold enrichment (6-mer frequency, TF over GST control) | 1.45 fold enrichment (6-mer frequency, TF over GST control) | 1.28 fold enrichment (6-mer frequency, TF over GST control) | 1.28 fold enrichment (6-mer frequency, TF over GST control) | 1.32 fold enrichment (6-mer frequency, TF over GST control) |
| TCTTTA | 1.22 fold enrichment (6-mer frequency, TF over GST control) | 1.16 fold enrichment (6-mer frequency, TF over GST control) | 1.5 fold enrichment (6-mer frequency, TF over GST control) | 1.22 fold enrichment (6-mer frequency, TF over GST control) | 1.21 fold enrichment (6-mer frequency, TF over GST control) | 1.3 fold enrichment (6-mer frequency, TF over GST control) | 1.31 fold enrichment (6-mer frequency, TF over GST control) | 1.36 fold enrichment (6-mer frequency, TF over GST control) | 1.93 fold enrichment (6-mer frequency, TF over GST control) | 1.25 fold enrichment (6-mer frequency, TF over GST control) |
| AACGCT | 1.18 fold enrichment (6-mer frequency, TF over GST control) | 1.23 fold enrichment (6-mer frequency, TF over GST control) | 1.06 fold enrichment (6-mer frequency, TF over GST control) | 1.26 fold enrichment (6-mer frequency, TF over GST control) | 1.27 fold enrichment (6-mer frequency, TF over GST control) | 1.22 fold enrichment (6-mer frequency, TF over GST control) | 1.24 fold enrichment (6-mer frequency, TF over GST control) | 1.14 fold enrichment (6-mer frequency, TF over GST control) | 1.17 fold enrichment (6-mer frequency, TF over GST control) | 1.2 fold enrichment (6-mer frequency, TF over GST control) |
